Consider 40 compounds from PubChem BioAssay (NCI).

Structures are written as SMILES. Compounds without any hit were thinned out: in the full panel of roughly 83,000, 20% have a hit.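 For each line, cells grew in 96-well plates with the test compound present at a single concentration for 48 hours.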 Activity calls are given as the source filed them. Rule for the calls: active = growth percent below 10; inactive = the rest.

The test system of the assay is MDA-MB-468 breast. Briefly: NCI-60 one-dose screen, 48 h (100 = growth as untreated, 0 = no growth, -100 = all killed). To be noted: 10 µM unless noted.
Take `CCc1nc(C(N)=O)c(Nc2ccc(N3CCC(N4CCN(C)CC4)CC3)c(OC)c2)nc1NC1CCOCC1`: the growth is 69.7% (inactive).
In the case of `COc1ccc(/C(C)=C(\c2ccc(Cl)cc2)c2ccc(OCCN3CCCC3)cc2)cc1` it was 57.8% (inactive); in that of `CC(=O)Oc1csc(N(C(C)=O)c2cccc(C(F)(F)F)c2)n1`, 92.1% (inactive).
Turning to `O=C(Cc1ccc(Nc2ccnc(C(F)(F)F)c2)cc1)N/N=C/c1ccccc1O`, the growth was 8.1% (active).
Consider `COc1cccc(-c2cc3c(O)cc(C#N)cc3[nH]2)c1`, for which the growth was 102% (inactive).
Then `CCCCCCCCCCC(C[N+](C)(C)C/C=C/c1ccccc1)C(O)c1ccccc1` (stereo not given), with -69.4% (active).
Consider `COc1ccc(/C=C(/C2=NCCN2)n2ccc3ccccc32)cc1`, for which the growth is 89.6% (inactive).
In the case of `CC(=O)[C@@]12O[C@](C)(c3ccccc3)O[C@@H]1CC1C3CCC4=CC(=O)CC[C@]4(C)C3CC[C@@]12C` (stereo not given in full), the growth is 32.8% (inactive).
Take `S=c1nc(-c2ccccn2)c(-c2ccccn2)n[nH]1`: the growth is 108% (inactive).
`CCOC(=O)C1=C(C(=O)OCC)N(c2cc(OC)c(OC)c(OC)c2)C(N)=C(C#N)C1c1cc(=O)[nH]c2ccccc12` (stereo not given): the growth is 92% (inactive).
Then `COc1ccc(-c2cc3c(C)nc(N)nc3n(C3CCC(OCCO)CC3)c2=O)cn1` (stereo not given), with -50% (active); and `CCOC(=O)C1=CN(C)C=C(C(=O)OCC)C1c1cc(Br)c(OCC)c(OC)c1`, with 62.1% (inactive).
In the case of `O=[N+]([O-])c1ccc(C(Br)c2ccc([N+](=O)[O-])cc2)cc1` it was 112% (inactive).
In the case of `N#Cc1c(-c2cccc(Cl)c2)cc(-c2cccc(Cl)c2)[nH]c1=O` it was 73.2% (inactive).
Regarding `COc1ccc(/C=C/C(=O)c2cccc(OCCCCOc3cccc(C(=O)/C=C/c4ccc(OC)c(OC)c4)c3)c2)cc1OC`, the growth is 23.1% (inactive).
Turning to `O=[N+]([O-])c1cccc(N=NNc2cccc([N+](=O)[O-])c2)c1`, the growth is 57.9% (inactive).
Take `CCCCCCCCc1ccc(CCC(N)(CO)CO)cc1`: the growth is -93.1% (active).
In the case of `CCCCCn1ncc(-c2c(O)c(O)cc3c(O)c(-c4c(C)cc5c(-c6cnn(CCCCC)n6)c(O)c(O)cc5c4O)c(C)cc23)n1` it was -2.7% (active); in that of `O=C(CCC(=O)N1CCOCC1)OCCCCCCSc1ccc([N+](=O)[O-])c2nonc12`, -43.1% (active).
As to `N#Cc1c(-c2ccc(F)cc2)nc2c(C#N)c(Nc3ccccc3)nn2c1N`, the growth is 103% (inactive).
In the case of `COc1ccc(-c2cc(C(=O)N=Nc3c(O)[nH]c4ccc(Br)cc34)no2)cc1`, the growth is 103% (inactive).
In the case of `Cn1c(COC(=O)NCCN2CCOCC2)nc2c(N3CCOCC3)nc(-c3ccccc3)nc21`, the growth is -69.1% (active).
In the case of `C=C(C)[C@@H]1CC[C@]2(C)[C@H](C=CC3=C4C[C@@](C)(CO)CC[C@]4(C)CC[C@]32C)[C@@]1(C)CCCN`, the growth is -62.1% (active).
In the case of `CCn1cc(C(=O)O)c(=O)c2cc(F)c(N3CCNCC3)cc21` it was 93.2% (inactive).
In the case of `CC1=C(C(=O)Nc2ccc(F)cc2)C(c2ccccc2)C2=C(CC(C)(C)CC2=O)N1` (stereo not given), the growth is 67.7% (inactive).
Regarding `Cc1ccc(Nc2ccc(Nc3ccc(C)cc3S(=O)(=O)O)c3c2C(=O)c2ccccc2C3=O)c(S(=O)(=O)O)c1`, the growth is 104% (inactive).
Regarding `CCC1=C[C@@H]2CN(C1)Cc1c([nH]c3ccccc13)[C@@](C(=O)OC)(c1cc3c(cc1OC)N(C)[C@H]1[C@@](O)(C(=O)OC)[C@H](OC(C)=O)[C@]4(CC)[C@@H]5C[C@@H]5CN5CC[C@]31[C@@H]54)C2`, the growth was -31.7% (active).
Then `COc1cc(NC(=O)CCSc2nc3ccc(C)cc3c(=O)n2Cc2ccccc2)cc(OC)c1OC`, with 68.6% (inactive); and `CCNCCCn1c2c(c3ccc([N+](=O)[O-])cc3c1=O)C(=O)c1cc(OC)cnc1-2`, with -34.3% (active); and `C=CCOc1ccc2c(c1)CC[C@@H]1[C@@H]2CC[C@@]2(C)[C@H]1CC[C@]2(C)O`, with 81.2% (inactive).
Consider `CCOC(=O)c1nc(Nc2cc(C)[nH]n2)c2ccccc2n1`, for which the growth was 54.9% (inactive).
Consider `Cc1cc2c(C(C)C)c(O)c(O)c(C=NCCCCCCC(=O)O)c2c(O)c1-c1c(C)cc2c(C(C)C)c(O)c(O)c(C=NCCCCCCC(=O)O)c2c1O`, for which the growth was 30.4% (inactive).
Consider `CCOC(=O)c1cc(-c2cccnc2)nc2c(Cl)cc(Cl)cc12`, for which the growth was 117% (inactive).
Regarding `CC(C)(O)c1cn(CCCCN2C(=O)C(=O)c3ccccc32)nn1`, the growth was 95% (inactive).
Regarding `CSc1nc(NCCN2CCOCC2)c(C#N)c(-c2cccc([N+](=O)[O-])c2)n1`, the growth is 113% (inactive).
For the compound `COc1ccccc1NC(=O)Nc1ccc(-c2nc3ccccc3o2)cc1`, the growth was 101% (inactive).
In the case of `C=C1C(=O)O[C@H]2[C@H]1CC/C(Cn1cc(-c3ccc(N)cc3)nn1)=C\CC[C@@]1(C)O[C@@H]21`, the growth is -44.8% (active).
Take `C=CC(=O)Nc1cc2c(Nc3ccc(F)c(Cl)c3)ncnc2cc1C#CC(C)(C)N1CCN(C)CC1`: the growth is -61.1% (active).
For the compound `COc1ccc2c(c1)nc(N)c1c3cccnc3cn21`, the growth was 13.4% (inactive).
In the case of `Cc1cc(NC(=O)NC(=O)c2ccccc2N(C)C)ccc1Oc1ncc(Br)cn1`, the growth was -2.54% (active).
